Test results published in PubChem BioAssay AID588453 (National Center for Advancing Translational Sciences (NCATS), 2011).
About 4,000 (1%) of roughly 390,000 compounds were called active. Another 4% or so got no clear call; they are omitted. What follows is part of a selection rich in actives, with near analogues and random picks from the rest. A number with no mark means an inactive call. Calls come from the whole dose curve; as a rule, active = well fitted inhibition curve with a large enough effect; inconclusive = small, poorly fitted or top-dose-only effect; inactive = no such curve, though single readings can be large or run the other way.

Target: Thioredoxin reductase 1, cytoplasmic (Rattus norvegicus) (UniProt O89049)
Assay: qHTS Assay for Inhibitors of Mammalian Selenoprotein Thioredoxin Reductase 1 (TrxR1): qHTS; note: nearly all actives have a fitted effect of over 65% in size
Conditions: recombinant rTrxR1, NADPH fluorescence consumption, selenite substrate; series mostly up to 114 µM; activity change, negative = inhibition: at the top concentration
How it was run: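 Rat TrxR1 (90 nM in the dispensed reagent) was pre-reduced with 400 uM NADPH for 5 min at room temperature, then incubated with compound for 15 min. After 400 uM selenite was added, NADPH fluorescence (Ex 340/Em 450 nm) was followed for 8 min.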
% is set by controls: 0 for no effect and ±100 for the full control effect; potency is the fitted concentration of half-maximal effect.

Sequence of Thioredoxin reductase 1, cytoplasmic (Rattus norvegicus) (O89049 whole entry, looked up): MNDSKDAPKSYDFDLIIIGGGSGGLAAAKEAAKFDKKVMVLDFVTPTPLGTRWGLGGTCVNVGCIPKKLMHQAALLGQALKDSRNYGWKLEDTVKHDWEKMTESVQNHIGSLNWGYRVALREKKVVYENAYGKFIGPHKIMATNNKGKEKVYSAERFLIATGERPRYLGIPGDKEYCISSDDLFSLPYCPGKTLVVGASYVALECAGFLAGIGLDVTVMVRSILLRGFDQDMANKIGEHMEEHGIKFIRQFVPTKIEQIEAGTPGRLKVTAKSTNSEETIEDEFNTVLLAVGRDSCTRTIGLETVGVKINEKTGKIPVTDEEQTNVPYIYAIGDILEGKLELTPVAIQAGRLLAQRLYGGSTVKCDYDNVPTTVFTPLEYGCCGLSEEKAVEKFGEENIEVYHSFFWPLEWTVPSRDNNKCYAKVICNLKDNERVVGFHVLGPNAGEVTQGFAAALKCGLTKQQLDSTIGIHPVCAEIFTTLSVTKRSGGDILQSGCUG

| Compound | activity change, negative = inhibition | Potency |
| --- | --- | --- |
| CSc1ccccc1NC(=O)CCS(=O)(=O)c1nc(-c2cccs2)cc(C(F)(F)F)n1 |  | 14.1 µM (active) |
| CCc1ccc(NC(=O)CCCc2nnc3n(CCCOC)c(=O)c4sccc4n23)cc1 | 23.7% |  |
| COc1ccc(OCCn2cc(C(=O)C3CCCCC3)c3ccccc32)cc1 | 25.8% |  |
| CCc1ccc(NC(=O)N2CCN(C(=O)c3nsc4ccccc34)CC2)cc1 | 12.5% [at 57.1 µM] |  |
| Cc1noc(C)c1NC(=O)Nc1ccc2c(c1)C(=O)N([C@H](C)CO)C[C@H](C)[C@@H](CN(C)C(=O)Nc1ccc(C(F)(F)F)cc1)O2 | -11.5% |  |
| O=C(CSc1nc2ccccc2nc1Cc1ccccc1)N1CCCCC1 | 2.16% [at 57.1 µM] |  |
| CNC(=O)c1ccc(-c2nc(CN3CCc4ccccc43)c(C)o2)cc1 | 13.2% [at 57.1 µM] |  |
| CCOC(=O)c1scc(-c2ccccc2)c1S(=O)(=O)Nc1ccccc1F | 8.78% [at 57.1 µM] |  |
| O=C(COC(=O)[C@H](Cc1ccccc1)NC(=O)c1cccs1)Nc1cc(F)ccc1F |  | inactive |
| C=C1C=C(C(F)F)n2ncc(C(=O)NCCc3ccccc3OC)c2N1 | 1.89% |  |
| COc1cccc(OCCn2c(-c3ccc(Br)cc3)nc3ccccc3c2=O)c1 | 19.9% |  |
| COc1ccc(N2CCN(C(=O)CSCc3nc(-c4ccccc4Cl)oc3C)CC2)cc1 | 7.44% |  |
| Cc1cc2nn(-c3ccc(Cl)cc3)nc2cc1NC(=O)C(C)C | 13.3% |  |
| c1ccc(-c2nccc(-c3ccc(-n4cnc5ccccc54)cc3)n2)nc1 | -11.2% |  |
| CC(C)(C)C1CCC(NC(=O)c2cnn3c2NC(=C2CC2)C=C3C(F)F)CC1 (stereo not drawn) | 26.5% |  |
| Cc1ccc(SC(=O)COc2ccc(C)c(C)c2)cc1 |  | 8.91 µM (active) |
| COc1ccc(-n2c(SC)nc(O)cc2=O)cc1 | 8.9% |  |
| C/C(=N\Nc1cccc(C(=O)O)c1)c1ccc2c(c1)Nc1ccccc1S2 | -0.323% |  |
| Cc1cccc2sc(N(CCCN(C)C)C(=O)CCS(=O)(=O)c3ccccc3)nc12 |  | 15.8 µM (active) |
| Oc1ccc(N2CCN(C(=S)NCc3ccccc3)CC2)cc1 | 1.02% [at 57.1 µM] |  |
| CCc1ccccc1NS(=O)(=O)c1ccc2nc(-c3ccccc3)[nH]c2c1 | 10.8% |  |
| CCOC(=O)N1CCN(C(c2cccnc2)c2ccc3cccnc3c2O)CC1 (stereo not drawn) |  | 0.398 µM (active) |
| Cc1ccccc1C(CC(=O)c1cccs1)C(C#N)C#N (stereo not drawn) |  | 10 µM (active) |
| CC(=O)N(CN1C(=O)C2C3C=CC(C3)C2C1=O)c1cccc(Cl)c1 (stereo not drawn) | 9.83% [at 11.4 µM] |  |
| CC(=O)c1ccc[n+](C(C)CCC(C)[n+]2cccc(C(C)=O)c2)c1 (stereo not drawn) | 9.71% |  |
| COc1ccc(Br)cc1C1C2C=CCC(C)C2C(=O)N1Cc1ccccc1 (stereo not drawn) |  | 22.4 µM (active) |
| Cc1cccc(C(=O)Nc2ccc(S(=O)(=O)N3CCCCC3c3cccnc3)cc2)c1 (stereo not drawn) | 20.3% [at 57.1 µM] |  |
| O=C(NNC1CC(=O)N(c2cccc(Cl)c2)C1=O)c1cccnc1 (stereo not drawn) | -9.32% |  |
